This is a sample that favours compounds with a hit; in the whole collection about 1.2% have one here.
RGS7-Gao: human RGS7-Galphao interaction regulation | Multiplexed bead flow cytometry, RGS7-Galphao binding; actives lie on both sides | AID 1439 | binding response (% of control), % at 10 µM | 0.35% of 220,000 active; in the data active means binding response below about 49% or above about 150%; inconclusive means no clear call, values can overlap the other calls; inactive means in between;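 further: fluorescent Galphao held in activated GDP-AlF4 state binding bead-coupled RGS7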
Target sequence (P09471 whole entry, looked up): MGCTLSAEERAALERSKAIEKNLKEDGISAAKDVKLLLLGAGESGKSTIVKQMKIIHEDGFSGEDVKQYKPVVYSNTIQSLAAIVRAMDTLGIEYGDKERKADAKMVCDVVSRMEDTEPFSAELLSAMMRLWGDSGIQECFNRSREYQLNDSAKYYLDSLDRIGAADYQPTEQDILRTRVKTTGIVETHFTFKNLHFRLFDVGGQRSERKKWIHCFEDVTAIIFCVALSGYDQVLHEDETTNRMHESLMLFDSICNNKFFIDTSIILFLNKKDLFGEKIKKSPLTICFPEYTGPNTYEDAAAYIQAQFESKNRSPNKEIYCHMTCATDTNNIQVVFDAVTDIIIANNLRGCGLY
RGS16-Gao: modulates binding between human RGS16 and Galphao | AID 1441 | O15492+P09471 | 0.38% of 220,000 active | binding response (% of control), % at 10 µM | bead-based flow cytometry RGS16-Galphao binding, fluorescence; actives lie on both sides;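 further: Galphao activated by GDP with aluminum fluoride before binding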
GSH bead fluor: compound fluoresces at 488/530 nm on GSH beads | GSH beads flow cytometry, compound fluorescence 488/530 nm; stronger effect = higher value | fluorescence (KMESF) at 10 µM | 0.25% of 190,000 active | AID 1776; in the data active means fluorescence above about 89;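 further: glutathione beads carrying GST-tagged Bcl family fusion proteins plus one bare bead set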
Avidin fluor: compound fluoresces at 488/530 nm on avidin beads. compound fluorescence 488/530 nm, flow cytometry; stronger effect = higher value. fluorescence (KMESF) at 10 µM. 0.38% of 220,000 active. AID 1775; in the data active means fluorescence above about 47
RGS8-Gao: modulates binding of RGS8 to human Galphao; P09471; multiplexed bead flow cytometry; actives lie on both sides; 0.34% of 220,000 active; response (percent of control binding), % at 10 µM; in the data active means response below about 60% or above about 140%; inactive means in between;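 further: Galphao activated as the GDP aluminium fluoride complex binding bead-coupled RGS8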
RGS4-Gao reg: human RGS4-Galphao interaction regulation | 0.33% of 220,000 active | binding response (% of control), % at 10 µM | Multiplexed bead flow cytometry, RGS4-Galphao binding; actives lie on both sides | P09471; in the data active means binding response below about 49% or above about 150%; inactive means in between;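 further: fluorescent Galphao activated with aluminum fluoride binding bead-coupled RGS4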
RGS4-Gao HTS: RGS4-Galphao interaction regulator (human) | shares compounds with RGS16-Gao | multiplexed bead flow cytometry, RGS–Galpha-o binding | RGS4–Galpha-o binding response, % at 10 µM | 99% of 1,600 active | AID 1504;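 further: fluorescently labeled Galpha-o bound to GDP with aluminium fluoride binding biotinylated RGS beads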
Avidin counter: interferes with biotinylated probe binding to avidin beads; shares compounds with RGS16-Gao; streptavidin beads, fluorescein-biotin binding, flow cytometry; inhibition, % at 10 µM; 1,700 tested, under 10 active;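 active means inhibition above 50%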;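 further: median green fluorescence of gated singlet beads compared with DMSO control wells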
RGS8-Gao confirm: confirmation of regulators of human RGS8-Galphao interaction; shares compounds with RGS16-Gao; 3% of 1,700 active; binding response (% of control), % at 10 µM; bead-based flow cytometry RGS8-Galphao binding, fluorescence; actives lie on both sides; AID 1836; in the data active means binding response below about 72% or above about 130%; inactive means in between;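 further: Galphao activated as GDP AlF4 complex before binding bead RGS8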
RGS7-Gao confirm: confirmation of regulators of human RGS7-Galphao interaction; shares compounds with RGS16-Gao; bead-based flow cytometry RGS7-Galphao binding; actives lie on both sides; response (percent of control binding), % at 10 µM; 7.8% of 1,700 active; AID 1837; in the data active means response below about 75% or above about 130%; inactive means in between;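 further: fluorescent Galphao activated with GDP and aluminum fluoride binding bead-coupled RGS7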
RGS16-Gao single: confirmation of regulators of human RGS16-Galphao interaction; response (% of control binding), % at 10 µM; shares compounds with RGS16-Gao; AID 1838; bead-based flow cytometry, RGS16-Galphao binding; actives lie on both sides; 4% of 1,700 active; in the data active means response below about 74% or above about 130%; inactive means in between;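 further: Galphao activated as the GDP aluminium fluoride complex binding bead-coupled RGS16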
RGS4-Gao confirm: RGS4-Galphao interaction regulation, single point confirmation; shares compounds with RGS16-Gao; RGS4-Galphao binding, multiplexed bead flow cytometry; actives lie on both sides; binding response (% of control), % at 10 µM; 4% of 1,700 active; in the data active means binding response below about 74% or above about 130%; inactive means in between
RGS19-Gao conf: confirmation of regulators of human RGS19-Galphao interaction | response (percent of control binding), % at 10 µM | bead-based flow cytometry RGS19-Galphao binding; actives lie on both sides | 5% of 1,700 active | shares compounds with RGS16-Gao; in the data active means response below about 50% or above about 160%; inactive means in between
Numbers stand for hits; – = inactive; ? = inconclusive; · = not tested or not shown; [ ] = remark or other dose. Unless noted, how the calls were made is not given here.

SMILES	RGS7-Gao	RGS16-Gao	GSH bead fluor	Avidin fluor	RGS8-Gao	RGS4-Gao reg	Avidin counter	RGS8-Gao confirm	RGS7-Gao confirm	RGS16-Gao single	RGS4-Gao confirm	RGS19-Gao conf	others
N=C1c2ccccc2CN1c1ccc(F)c([N+](=O)[O-])c1	?	–	·	–	–	–	·	·	·	·	·	·
Nc1c2c(nc3sc4c(c13)CCCCC4)CCCC2	–	–	–	–	–	–	·	·	·	·	·	·
O=C(c1ccccc1)C1NC1c1ccccc1 (stereo not drawn)	?	–	·	–	–	–	·	·	·	·	·	·
Cc1cc(Cl)nc(N)n1	–	–	–	–	146[activator]	–	–	–	–	–	–	–	RGS4-Gao HTS=114
O=C1NC(=O)N(CC2CCCO2)C(=O)/C1=C/c1cccs1 (stereo not drawn)	?	–	·	75	–	185[activator]	–	–	–	–	–	–
BrCC1C[n+]2c(SCc3ccccc3)nc3sc4c(c3c2O1)CCCC4 (stereo not drawn)	?	221[activator]	·	117	–	249[activator]	–	–	–	–	–	–
CCSC1=NN1c1cc(C)nc(N)n1	?	–	·	–	–	–	·	·	·	·	·	·
CC1=CC(=C2C(=O)NC(=S)NC2=O)C=C(C(F)(F)F)N1CCc1ccccc1	–	–	–	–	–	–	·	·	·	·	·	·
Cc1nnc2n1-c1ccc(Cl)cc1C(c1ccccc1)=NC2	–	–	–	–	–	–	·	·	·	·	·	·
CCN(CC)c1ccc(/C=C2/C(=O)NC(=O)N(CC3CCCO3)C2=O)cc1 (stereo not drawn)	–	–	–	–	–	–	·	·	·	·	·	·

Screening results: PubChem BioAssay, NMMLSC
